D1 ag: agonists of human D1 dopamine receptor. P21728. HEK293 T-REx D1 cells, calcium flux, agonist mode. activation, % at 2 µM. 360,000 tested, 1% active. AID 504660; in the data active = activation above about 30%
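Inducible HEK293 T-REx D1 cells, force-coupled to calcium signalling, were plated at 4000 cells/well with tetracycline and held overnight at 30 C. After no-wash calcium dye loading, compound-evoked calcium rise over 180 s flagged agonists.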
D1 antagonist: human D1 dopamine receptor antagonism. AID 504652. activity change, negative = inhibition, % at 10 µM. HEK293 TREx D1 cells, calcium flux, dopamine EC80; hits give low values. 360,000 tested, 3.2% active; in the data active = activity change below about -30%
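HEK293 T-REx cells expressing inducible, force-coupled D1 receptor; no-wash Ca dye, 30–90 min RT. Cmpd → 180 s read at 1 Hz → EC80 DA → 180 s read.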
GALK inh: inhibitors of human galactokinase. P51570. Purified GALK, Kinase-Glo residual ATP luminescence. Potency, µM (titrated, usually from 57.5 µM), most hits filed as inhibitors. 270,000 tested, 0.007% active. AID 1868
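ATP-depletion format; final 35 uM ATP, 100 uM D-galactose, 5 nM enzyme; pH 8.0 HEPES/Mg2+ buffer; 60 min RT; luminescence read 10 min after detection reagent.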
Eya2 inh: blocks the phosphatase activity of human Eya2; O00167; recombinant Eya2, OMFP fluorescence dephosphorylation (OMFP is methylfluorescein phosphate); Potency, µM (titrated, usually from 76.9 µM), hits mostly inhibitors; 330,000 tested, 0.006% active; AID 488837
Target sequence (O00167 whole entry, looked up): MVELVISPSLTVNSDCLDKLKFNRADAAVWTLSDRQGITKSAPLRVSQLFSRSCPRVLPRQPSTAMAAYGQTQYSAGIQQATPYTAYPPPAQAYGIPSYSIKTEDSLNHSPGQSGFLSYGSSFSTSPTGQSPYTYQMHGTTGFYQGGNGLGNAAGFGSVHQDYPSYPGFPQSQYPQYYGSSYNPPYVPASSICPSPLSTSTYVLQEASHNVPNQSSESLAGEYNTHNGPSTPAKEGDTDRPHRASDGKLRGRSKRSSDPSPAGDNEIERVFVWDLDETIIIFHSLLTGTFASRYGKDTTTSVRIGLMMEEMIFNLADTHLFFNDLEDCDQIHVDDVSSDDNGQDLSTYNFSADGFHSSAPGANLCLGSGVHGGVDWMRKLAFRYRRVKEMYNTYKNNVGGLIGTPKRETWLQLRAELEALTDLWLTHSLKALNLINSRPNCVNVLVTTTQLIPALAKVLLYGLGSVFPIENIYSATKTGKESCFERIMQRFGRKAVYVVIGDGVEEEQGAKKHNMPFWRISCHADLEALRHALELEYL
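Eya2 protein (added as 0.2 uM solution) was preincubated with compound for 10 min at ambient temperature in 50 mM HEPES pH 7.5, 50 mM NaCl, 5 uM MgCl2, 0.05% BSA, 1 mM DTT. OMFP (added at 50 uM) then reacted 10 min; fluorescence read at 485/525 nm.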
D1 PAM: human D1 dopamine receptor positive modulation; HEK293 TREx D1 cells, calcium flux, dopamine EC20 potentiation; P21728; potentiation, % at 10 µM; 360,000 tested, 0.036% active; in the data active = potentiation above about 30%
USP2a inh: blocks human ubiquitin-specific protease USP2a; USP2 core, Ub-CHOP2 coupled fluorogenic reporter, 485/531; Potency, µM (series often up to 38.3 µM), usual class: inhibitors; 330,000 tested, 0.01% active; AID 463254
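Cell-free coupled assay: 10nM USP2 core preincubated 30min RT with compound in Tris-HCl pH 8.0/CaCl2/CHAPS buffer, then 25nM Ub-CHOP2 and 25nM reporter substrate; fluorescence (Ex 485/Em 531) read after 60min RT, normalized to NEM inhibition, concentration-response curves fitted.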
A number is an active result; ! = repeats disagree. In the library only some 3.9% were active in any assay of this set; here they are far more common. Unless noted, calls come from the whole dose curve; as a rule, active = well fitted inhibition curve with a large enough effect; inconclusive = small, poorly fitted or top-dose-only effect, or effect the other way; inactive = flat fitted curve, though single readings scatter.

What do the screens show for `COc1ccc(CNC(=O)c2nc(S(=O)(=O)Cc3ccccc3)ncc2Cl)cc1`?
D1 ag: inactive; D1 antagonist: -37!; GALK inh: inactive; Eya2 inh: inactive; D1 PAM: inactive; USP2a inh: inactive

Results for O=C(CN1CCC(O)CC1)N1c2ccccc2C=Cc2ccccc21 ?
D1 ag: inactive; D1 antagonist: inactive; GALK inh: inactive; Eya2 inh: inactive; D1 PAM: inactive; USP2a inh: 10µM

Results for COC(=O)c1ccccc1NC1c2ccccc2C(=O)N1c1cccnc1 (stereo not drawn) ?
D1 ag: inactive; D1 antagonist: inactive; GALK inh: inactive; Eya2 inh: inactive; D1 PAM: inactive; USP2a inh: inactive

What do the screens show for `Cc1ccc(CNC(=O)c2oc3c(c2C)-c2nn(Cc4ccc(Cl)cc4)cc2CC3)cc1`?
D1 ag: inactive; D1 antagonist: inactive; D1 PAM: inactive

Results for CC(Cc1cccnc1)NC(=O)c1cc(COc2ccc(F)cc2Cl)on1 (stereo not drawn) ?
D1 ag: inactive; D1 antagonist: -34; GALK inh: inactive; Eya2 inh: inactive; D1 PAM: inactive; USP2a inh: inactive

Results for CCc1ccc(S(=O)(=O)c2nnn(-c3ccc(F)cc3)c2N)cc1 ?
D1 ag: inactive; D1 antagonist: inactive; D1 PAM: inactive

What do the screens show for `COc1ccc(OC)c(/C=C/C(=O)N2CCCc3ccccc32)c1`?
D1 ag: inactive; D1 antagonist: inactive; GALK inh: inactive; Eya2 inh: inactive; D1 PAM: inactive; USP2a inh: inactive

Results for N#C/C(=C\c1ccncc1)c1nc2ccccc2c(=O)[nH]1 ?
D1 ag: inactive; D1 antagonist: -39.0; GALK inh: inactive; Eya2 inh: inactive; D1 PAM: inactive; USP2a inh: inactive

How did O=c1c(Cl)c2oc3ccccc3nc-2c2ccccc12 do in these assays?
D1 ag: 75; D1 antagonist: inactive; GALK inh: inactive; Eya2 inh: inactive; D1 PAM: inactive; USP2a inh: inactive

How did O=C(NC1=NCCS1)c1sc2ccccc2c1Cl do in these assays?
D1 ag: inactive; D1 antagonist: inactive; GALK inh: inactive; Eya2 inh: inactive; D1 PAM: inactive; USP2a inh: inactive

What do the screens show for `O=C(NCC1CCCO1)c1c(O)c2cccc3c2n(c1=O)CCC3` (stereo not drawn)?
D1 ag: inactive; D1 antagonist: -52.9; GALK inh: inactive; Eya2 inh: inactive; D1 PAM: inactive; USP2a inh: inactive

Results for Cc1ccc2[nH]cc(C(c3ccccc3)c3cccs3)c2c1 (stereo not drawn) ?
D1 ag: inactive; D1 antagonist: inactive; D1 PAM: inactive

What do the screens show for `Clc1ccc2[nH]c3c(N4CCC5(CC4)OCCO5)ncnc3c2c1`?
D1 ag: inactive; D1 antagonist: -35.0; GALK inh: inactive; Eya2 inh: inactive; D1 PAM: inactive; USP2a inh: inactive

How did COc1ccc(C(=O)NCCS(=O)(=O)NCc2ccccc2)cc1 do in these assays?
D1 ag: inactive; D1 antagonist: inactive; Eya2 inh: inactive; D1 PAM: inactive; USP2a inh: inactive

What do the screens show for `CC(C)(C)c1ccc(C(=O)Nc2ccc(F)cc2)s1`?
D1 ag: inactive; D1 antagonist: inactive; GALK inh: inactive; Eya2 inh: inactive; D1 PAM: inactive; USP2a inh: inactive

How did CCOC(=O)c1ccc(NC(=O)N2CCc3ccccc3C2)cc1 do in these assays?
D1 ag: inactive; D1 antagonist: -38.7; GALK inh: inactive; Eya2 inh: inactive; D1 PAM: inactive; USP2a inh: inactive

What do the screens show for `COc1ccc(OC)c(CCNC(=O)Cn2ccc3cc(S(=O)(=O)N4CCCCC4)ccc32)c1`?
D1 ag: inactive; D1 antagonist: inactive; D1 PAM: inactive

How did O=C(O)c1cccc(N/N=C/c2cccnc2)c1 do in these assays?
D1 ag: inactive; D1 antagonist: -30.8; GALK inh: inactive; Eya2 inh: inactive; D1 PAM: inactive; USP2a inh: inactive

How did CCCOc1ccc(C(=O)Nc2cc(-c3nc4ccccc4[nH]3)ccc2C)cc1 do in these assays?
D1 ag: inactive; D1 antagonist: inactive; D1 PAM: inactive

How did COc1ccc2c(c1)sc1ncc(C(=O)NCc3ccc(OC(C)C)cc3)c(=O)n12 do in these assays?
D1 ag: inactive; D1 antagonist: inactive; D1 PAM: inactive

Results for O=C1NC(=S)N/C1=C/c1cc([N+](=O)[O-])ccc1N1CCOCC1 ?
D1 ag: inactive; D1 antagonist: inactive; GALK inh: inactive; Eya2 inh: inactive; D1 PAM: inactive; USP2a inh: inactive

What do the screens show for `Cc1[nH]n(-c2ccccc2)c(=O)c1N=Nc1cccc(Cl)c1`?
D1 ag: inactive; D1 antagonist: inactive; GALK inh: inactive; Eya2 inh: inactive; D1 PAM: inactive; USP2a inh: inactive

How did O=C(Nc1ccc(Br)cc1)c1cccc(S(=O)(=O)Nc2ccccn2)c1 do in these assays?
D1 ag: inactive; D1 antagonist: -61.6; GALK inh: inactive; Eya2 inh: inactive; D1 PAM: inactive; USP2a inh: inactive

How did CC(=NCCc1ccccc1)C1=C(O)CCC1=O do in these assays?
D1 ag: inactive; D1 antagonist: inactive; GALK inh: inactive; Eya2 inh: inactive; D1 PAM: inactive; USP2a inh: inactive

How did Cc1ccc(-n2c(=O)c3cccnc3n2CC(=O)Nc2ccc(Br)cc2)cc1C do in these assays?
D1 ag: inactive; D1 antagonist: inactive; D1 PAM: inactive

What do the screens show for `OC(CNC1CCCc2ccccc21)COc1ccc2ccccc2c1` (stereo not drawn)?
D1 ag: inactive; D1 antagonist: inactive; GALK inh: inactive; Eya2 inh: inactive; D1 PAM: inactive; USP2a inh: inactive

What do the screens show for `CC(Sc1nnc(-c2ccco2)n1C)C(=O)N1C(C)CCCC1C` (stereo not drawn)?
D1 ag: inactive; D1 antagonist: -41; GALK inh: inactive; Eya2 inh: inactive; D1 PAM: inactive; USP2a inh: inactive

What do the screens show for `OCCCNc1ncnc2c1cnn2-c1ccc(Cl)cc1`?
D1 ag: inactive; D1 antagonist: -35.9; GALK inh: inactive; Eya2 inh: inactive; D1 PAM: inactive; USP2a inh: inactive

What do the screens show for `COc1cccc2sc3ccc(NCc4ccc5c(c4)OCO5)cc3c(=O)c12`?
D1 ag: 31; D1 antagonist: inactive; Eya2 inh: inactive; D1 PAM: inactive; USP2a inh: inactive

How did Cc1csc(=N)n1CC(=O)N1CCc2ccccc21 do in these assays?
D1 ag: inactive; D1 antagonist: -32.2; GALK inh: inactive; Eya2 inh: inactive; D1 PAM: inactive; USP2a inh: inactive

Screens deposited in PubChem by National Center for Advancing Translational Sciences (NCATS).
